A short description of experiment [1]: antimalarial activity against Dd2 strain (AID 2302;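 active means growth inhibition above 50% at the single 2 µM test dose, taken to imply half-maximal potency below 2 µM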;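 further: 0% = DMSO untreated growth and 100% = chloroquine plus artemisinin killed control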). The settings on record: P. falciparum Dd2 in RBCs, LDH growth readout, 72 h; at 2 µM; stronger effect = higher value.
Experiment [2] can be described thus: HepG2 cytotoxicity, primary screen, cytotoxicity control for P. falciparum antimalarial project, cell-based, ATP luminescence (AID 2303;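 active means inhibition above 50%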;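 further: 0% = DMSO wells and 100% = digitonin-killed cells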). The settings on record: HepG2 viability, 24-48 h, at 10 µM, stronger effect = higher value.
Experiment [3] deals with L-lactate dehydrogenase (Plasmodium falciparum (isolate CDC / Honduras)) (UniProt Q27743). Nature of the experiment: PfLDH activity inhibition – cell lysate, 3D7 strain, counter-screen for P. falciparum growth inhibition project (AID 2304).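 Further: 0% = vehicle and 100% = reference inhibitor.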 The settings on record: P. falciparum 3D7 crude extract, LDH APAD/NBT absorbance; at 2 µM; stronger effect = higher value. (In general: The purpose of a counterscreen is to sort out artefacts and off-target activity.)

A short description of experiment [4]: inhibition of 3D7 malaria parasite growth – strain 3D7 (AID 2306).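 Further: 0% = DMSO wells and 100% = chloroquine plus artemisinin control wells.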 To be noted: P. falciparum 3D7 erythrocytic growth, LDH absorbance, 72 h; at 2 µM; stronger effect = higher value.
Experiment [5] has as its target Calcium-dependent protein kinase 1 (Plasmodium falciparum (isolate 3D7)) (UniProt P62344). Nature of the experiment: PfCDPK1 kinase inhibitors, biochemical, TCAMS library (AID 1159585; cut-off not given, nearly all actives have IC50 up to about 0.98 µM;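 further: inhibitors leave more ATP so luminescence rises with inhibition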). The settings on record: recombinant PfCDPK1, Kinase-Glo ATP depletion luminescence.
Experiment [6] has as its target Plasmodium falciparum protein kinase 6 (PK6, PF3D7_1337100) (UniProt Q8IDW1). The experiment can be described thus: PfPK6 kinase inhibitors, biochemical, TCAMS library (AID 1159586). To be noted: recombinant PfPK6, Kinase-Glo ATP depletion luminescence. A general note: Kinase-Glo reads ATP consumption through a luciferase reaction.
The target of experiment [7] is Protein kinase 7 (PK7), Plasmodium falciparum 3D7 (PF3D7_0213400) (UniProt Q7YTF7). Nature of the experiment: inhibition of Plasmodium PK7 catalytic activity – biochemical, TCAMS antimalarial set, Kinase-Glo luminescence (AID 1159587). The settings on record: recombinant PfPK7, Kinase-Glo ATP depletion luminescence.
Experiment [8] deals with Calcium-dependent protein kinase 4 (Plasmodium falciparum (isolate 3D7)) (UniProt Q8IBS5). The experiment can be described thus: PfCDPK4 kinase inhibitors, biochemical, TCAMS library (AID 1159588; cut-off not given, nearly all actives have IC50 up to about 0.91 µM). To be noted: recombinant PfCDPK4, Kinase-Glo ATP depletion luminescence.

Each structure is given as a SMILES string. A number with no mark means an inactive call. For some assays here: Results with a measured potency or affinity are listed apart. The source made the active and inactive calls. Unless noted, how the calls were made is not given here.

Calcium-dependent protein kinase 4 (Plasmodium falciparum (isolate 3D7)), sequence (Q8IBS5 whole entry, looked up): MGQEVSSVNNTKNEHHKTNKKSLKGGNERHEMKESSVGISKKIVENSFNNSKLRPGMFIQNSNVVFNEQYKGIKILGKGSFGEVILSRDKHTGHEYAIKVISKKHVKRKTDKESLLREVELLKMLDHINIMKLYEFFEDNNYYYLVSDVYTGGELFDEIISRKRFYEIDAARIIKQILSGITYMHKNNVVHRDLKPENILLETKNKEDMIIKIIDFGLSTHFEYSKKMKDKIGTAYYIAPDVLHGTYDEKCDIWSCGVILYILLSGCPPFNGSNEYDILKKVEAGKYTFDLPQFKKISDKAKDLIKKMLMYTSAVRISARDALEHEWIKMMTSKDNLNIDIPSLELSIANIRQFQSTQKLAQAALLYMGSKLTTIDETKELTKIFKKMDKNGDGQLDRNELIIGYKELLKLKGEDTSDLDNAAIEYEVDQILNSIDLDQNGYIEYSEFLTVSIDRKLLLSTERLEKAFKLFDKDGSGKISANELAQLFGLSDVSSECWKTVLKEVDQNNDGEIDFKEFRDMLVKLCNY
L-lactate dehydrogenase (Plasmodium falciparum (isolate CDC / Honduras)), sequence (Q27743 whole entry, looked up): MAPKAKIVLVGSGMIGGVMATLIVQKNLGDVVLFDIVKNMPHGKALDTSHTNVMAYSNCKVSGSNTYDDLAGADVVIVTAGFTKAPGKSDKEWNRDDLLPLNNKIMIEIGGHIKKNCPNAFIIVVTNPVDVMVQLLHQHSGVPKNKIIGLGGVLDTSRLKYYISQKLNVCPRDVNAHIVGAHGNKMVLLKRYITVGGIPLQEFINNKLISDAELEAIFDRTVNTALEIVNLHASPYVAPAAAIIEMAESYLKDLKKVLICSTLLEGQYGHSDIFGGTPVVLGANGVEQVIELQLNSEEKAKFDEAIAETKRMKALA
Plasmodium falciparum protein kinase 6 (PK6, PF3D7_1337100), sequence (Q8IDW1 1-305): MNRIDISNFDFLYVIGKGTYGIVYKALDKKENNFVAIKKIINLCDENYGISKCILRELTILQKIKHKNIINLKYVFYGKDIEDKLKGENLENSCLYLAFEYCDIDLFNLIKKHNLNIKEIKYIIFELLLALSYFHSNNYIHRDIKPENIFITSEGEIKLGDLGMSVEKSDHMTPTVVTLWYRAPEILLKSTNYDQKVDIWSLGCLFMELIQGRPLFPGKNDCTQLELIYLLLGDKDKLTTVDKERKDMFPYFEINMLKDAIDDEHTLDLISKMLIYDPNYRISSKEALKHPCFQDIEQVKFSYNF
Protein kinase 7 (PK7), Plasmodium falciparum 3D7 (PF3D7_0213400), sequence (Q7YTF7 1-343): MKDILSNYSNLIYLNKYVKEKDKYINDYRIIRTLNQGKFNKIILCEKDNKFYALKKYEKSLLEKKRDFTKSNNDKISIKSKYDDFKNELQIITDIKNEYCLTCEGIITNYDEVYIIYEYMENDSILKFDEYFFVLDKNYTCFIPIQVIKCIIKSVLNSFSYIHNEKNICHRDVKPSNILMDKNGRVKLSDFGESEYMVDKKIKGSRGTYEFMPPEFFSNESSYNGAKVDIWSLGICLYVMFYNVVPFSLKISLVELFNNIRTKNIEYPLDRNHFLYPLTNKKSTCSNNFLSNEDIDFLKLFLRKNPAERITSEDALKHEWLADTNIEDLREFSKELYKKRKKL
Calcium-dependent protein kinase 1 (Plasmodium falciparum (isolate 3D7)), sequence (P62344 whole entry, looked up): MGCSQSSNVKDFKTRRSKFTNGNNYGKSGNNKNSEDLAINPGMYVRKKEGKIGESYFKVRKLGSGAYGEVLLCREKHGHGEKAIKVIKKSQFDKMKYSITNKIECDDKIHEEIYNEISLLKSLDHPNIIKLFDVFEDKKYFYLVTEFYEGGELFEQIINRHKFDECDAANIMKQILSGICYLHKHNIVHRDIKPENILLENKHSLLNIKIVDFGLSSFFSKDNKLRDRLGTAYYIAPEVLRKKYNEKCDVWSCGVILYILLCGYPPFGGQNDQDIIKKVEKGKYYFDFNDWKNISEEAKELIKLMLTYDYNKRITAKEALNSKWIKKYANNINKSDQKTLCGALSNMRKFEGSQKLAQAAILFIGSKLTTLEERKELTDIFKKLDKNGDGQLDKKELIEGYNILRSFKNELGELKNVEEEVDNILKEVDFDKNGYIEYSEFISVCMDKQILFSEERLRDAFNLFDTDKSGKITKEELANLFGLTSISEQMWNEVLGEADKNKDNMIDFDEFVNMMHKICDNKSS

For orientation: inhibition means the change of the read-out against control, counted positive when it falls. For the compound `Cc1cc(C(=O)Nc2ccc3c(c2)CCN3C2CCN(Cc3ccc(F)cc3Cl)C2)no1` (configuration not stated), the values for the growth inhibition in experiment [1] and in experiment [4] were 96% (active) and 95% (active), respectively. The inhibition in experiment [2] is 7%; in experiment [3], 1%. For the same compound, the result in experiment [5], in experiment [6], in experiment [7] and in experiment [8] was inactive.

`Cn1ccnc1CCC(=O)Nc1ccc(Cl)cc1C(=O)Nc1ccc(Cl)cc1`: the figures for the growth inhibition in experiment [1] and in experiment [4] were 3% and 92% (active), respectively. Moreover, the inhibition in experiment [2] is 28%; in experiment [3], 4%. Besides, the result in experiment [5], in experiment [6], in experiment [7] and in experiment [8] was inactive.

Take `O=C(Nc1ccc(-c2ccccc2)cc1)Nc1ccc2c(c1)CCNCC2`: the growth inhibition in experiment [1] was 48%; in experiment [4] it was 97% (active). For the same compound, the values for the inhibition in experiment [2] and in experiment [3] were 41% and -2%, respectively. Besides, the outcome in experiment [5], in experiment [6], in experiment [7] and in experiment [8] was inactive.

In the case of `COc1ccc2nccc(C(=O)NC3CCC(CCN4CCc5cc(C#N)ccc5C4)CC3)c2c1` (configuration not stated), the figures for the growth inhibition in experiment [1] and in experiment [4] were 1% and 97% (active), respectively. Also, the results for the inhibition in experiment [2] and in experiment [3] were 12% and 1%, respectively. The outcome in experiment [5], in experiment [6], in experiment [7] and in experiment [8] was inactive.

As for `Cc1cc(C)cc(OCC(O)CN(Cc2cc(Cl)cc(Cl)c2)C(=O)Nc2ccc([N+](=O)[O-])cc2)c1` (configuration not stated), the growth inhibition was 38% in experiment [1] and 95% (active) in experiment [4]. For the same compound, the inhibition in experiment [2] is -3%; in experiment [3] it was 4%. The result in experiment [5], in experiment [6], in experiment [7] and in experiment [8] was inactive.

On to `COc1cc2c(cc1OC)CN(CCc1ccc(NC(=O)c3cc4cc(OC(F)(F)F)ccc4[nH]3)cc1)CC2`, for which the growth inhibition in experiment [1] was 20%; in experiment [4], 99% (active). For the same compound, the inhibition in experiment [2] was 36%; in experiment [3] it was -3%. For the same compound, the result in experiment [5], in experiment [6], in experiment [7] and in experiment [8] was inactive.

In the case of `NC(N)=Nc1nc(-c2ccc(NCc3ccc(CNc4cccc(-c5csc(N=C(N)N)n5)c4)cc3)cc2)cs1`, the growth inhibition was 99% (active) in experiment [1] and 102% (active) in experiment [4]. The inhibition in experiment [2] was 11%; in experiment [3], 0%. Moreover, the result in experiment [5], in experiment [6], in experiment [7] and in experiment [8] was inactive.

For the compound `Cc1nn(CCOC(=O)NC(NCC2COc3ccccc3O2)C(Cl)(Cl)Cl)cc1[N+](=O)[O-]` (configuration not stated), the growth inhibition in experiment [1] and in experiment [4] was 99% (active) each time. Moreover, the inhibition in experiment [2] is -9%; in experiment [3] it was 2%. The result in experiment [5], in experiment [6], in experiment [7] and in experiment [8] was inactive.

In the case of `O=C(/C=C/c1ccc(Cl)c(Cl)c1)NCCCCCN1CCC(CCCNC(=O)Nc2ccc(C(F)(F)F)cc2)CC1`, the growth inhibition in experiment [1] was 19%; in experiment [4], 91% (active). The inhibition was -2% in experiment [2] and -7% in experiment [3]. In addition, the outcome in experiment [5], in experiment [6], in experiment [7] and in experiment [8] was inactive.

For the compound `Cc1cc(C(=O)Nc2ccc(OCc3ccccc3)cc2)on1`, the growth inhibition is 89% (active) in experiment [1] and 87% (active) in experiment [4]. The inhibition in experiment [2] and in experiment [3] was 1% in each case. Besides, the result in experiment [5], in experiment [6], in experiment [7] and in experiment [8] was inactive.

With `O=C(NCCc1ccc(Cl)c(Cl)c1)[C@@H]1CCCN1C(=O)c1ccc(O)c(-c2ccc(Cl)c(Cl)c2)c1`, the growth inhibition in experiment [1] and in experiment [4] was 99% (active) each time. Also, the inhibition in experiment [2] and in experiment [3] was -2% in each case. For the same compound, the outcome in experiment [5], in experiment [6], in experiment [7] and in experiment [8] was inactive.

In the case of `CO/C(=C\C=C\c1cc2cc(Cl)c(Cl)cc2[nH]1)C(=O)NCCCN1CCN(c2cccc(OC)c2)CC1`, the growth inhibition in experiment [1] is 93% (active); in experiment [4], 100% (active). The figures for the inhibition in experiment [2] and in experiment [3] were 61% (active) and 0%, respectively. In addition, the result in experiment [5], in experiment [6], in experiment [7] and in experiment [8] was inactive.

For `COc1cccc(Nc2c(C(N)=O)cnc3ccc(-c4ccc(S(C)=O)cc4)cc23)c1` (configuration not stated), the growth inhibition in experiment [1] was 100% (active); in experiment [4], 96% (active). Besides, the inhibition in experiment [2] was -3%; in experiment [3], 9%. Further, the outcome in experiment [5], in experiment [6], in experiment [7] and in experiment [8] was inactive.

Regarding `CN1CCN(Cc2ccc(-c3ccc4c(Nc5ccc(Oc6ccccn6)cc5)ccnc4c3)o2)CC1`, the growth inhibition was 99% (active) in experiment [1] and 101% (active) in experiment [4]. For the same compound, the figures for the inhibition in experiment [2] and in experiment [3] were 13% and -3%, respectively. The outcome in experiment [5], in experiment [6], in experiment [7] and in experiment [8] was inactive.

For the compound `O=C(/C=C/c1ccc(C(F)(F)F)cc1)NCCCCCN1CCC(c2c[nH]c3ccccc23)CC1`, the growth inhibition in experiment [1] is 22%; in experiment [4], 101% (active). Moreover, the figures for the inhibition in experiment [2] and in experiment [3] were 96% (active) and 1%, respectively. The outcome in experiment [5], in experiment [6], in experiment [7] and in experiment [8] was inactive.

Consider `COc1ccc(C(=O)Nc2ccc3nc(N4CCCCC4)cc(C)c3c2)cc1[N+](=O)[O-]`, for which the growth inhibition is 7% in experiment [1] and 96% (active) in experiment [4]. Also, the inhibition in experiment [2] was 17%; in experiment [3], -9%. Further, the outcome in experiment [5], in experiment [6], in experiment [7] and in experiment [8] was inactive.

On to `COc1ccc(C2C(C(=O)Nc3ccc(C)c(F)c3)c3cc(OC)c(OC)cc3C(=O)N2C)cc1` (configuration not stated), for which the growth inhibition is 26% in experiment [1] and 81% (active) in experiment [4]. For the same compound, the inhibition in experiment [2] is 6%; in experiment [3], -2%. The outcome in experiment [5], in experiment [6], in experiment [7] and in experiment [8] was inactive.

For the compound `CC1CCN(C(=O)C(Cc2c[nH]c3ccccc23)NS(=O)(=O)c2ccc(Cl)cc2)CC1` (configuration not stated), the growth inhibition in experiment [1] is 99% (active); in experiment [4] it was 100% (active). The inhibition in experiment [2] is -22%; in experiment [3], -4%. Moreover, the outcome in experiment [5], in experiment [6], in experiment [7] and in experiment [8] was inactive.

With `CC(=O)Nc1ccc(C(=O)Nc2cccc(-c3ccc(-c4nc5ccc(C(F)(F)F)cc5[nH]4)cc3)c2)cn1`, the growth inhibition in experiment [1] is 100% (active); in experiment [4], 101% (active). Besides, the inhibition was 46% in experiment [2] and -3% in experiment [3]. The result in experiment [5], in experiment [6], in experiment [7] and in experiment [8] was inactive.

The values are drawn from PubChem BioAssay.
